# Pf growth 48h: Primary qHTS for delayed death inhibitors of the malarial parasite plastid, 48 hour incubation | 310,000 tested, 5.9% active | P. falciparum luciferase growth in erythrocytes, 48 h | Potency, µM (highest dose often 28.7 µM), for inactives: at the highest dose activity change, negative = inhibition, usual class: inhibitors; active = well fitted inhibition curve with a large enough effect; inconclusive = small, poorly fitted or top-dose-only effect, or another doubt; inactive = no such curve, though single readings can be large or run the other way; note: % is set by controls: 0 for no effect and ±100 for the full control effect
#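 Read-out is firefly luciferase luminescence from an integrated reporter in P. falciparum, so falling signal marks reduced parasite growth. Infected erythrocytes were at 2% hematocrit and 0.1% parasitemia (final) in Albumax-supplemented RPMI 1640.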
# NS1 function inh: qHTS Assay for Inhibitors of Influenza NS1 Protein Function; Potency, µM (highest dose often 46.1 µM), for inactives: at the highest dose activity, positive = more growth; 270,000 tested, 0.4% active; note: actives are rising curves; nearly all actives have a fitted effect of over 50% in size
#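 Compounds were scored for reversing the slow growth caused by influenza A NS1 in S. cerevisiae, measured by optical density at 600 nm. Assay medium contained 2% galactose at pH 6.0; NS1-free yeast of the same strain were the positive control.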
# RE007 growth inh: qHTS Assay for Inhibitors of the HIV-1 protein Vpr; 360,000 tested, 0.21% active; S. pombe RE007 Vpr strain, BacTiter-Glo ATP luminescence, 24 h; Potency, µM (top dose mostly 92.2 µM), for the others: at the top dose activity change, negative = less growth, most hits filed as inhibitors; AID 651644, 2012; active = well fitted falling curve with a large enough effect; inconclusive = small, poorly fitted or top-dose-only effect; inactive = no such curve, though single readings can be large or run the other way; note: % is set by controls: 0 for no effect and ±100 for the full control effect; nearly all actives have a fitted effect of over 50% in size
#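 Fission yeast strain RE007, carrying one chromosomally integrated HIV-1 vpr copy, was seeded at OD 0.01 in PMG+AL medium with 23 nL pinned compound. After 24 h at 30 °C and 99% humidity, viability was read by BacTiter-Glo luminescence.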
# SARS PLpro yeast: qHTS of Yeast-based Assay for SARS-CoV PLP; S. cerevisiae expressing SARS-CoV PLpro, growth rescue; Potency, µM (highest dose often 32.9 µM), without a hit: at the highest dose activity, positive = growth rescue, actives largely listed as activators; 330,000 tested, 0.19% active; note: 0% is about no effect; nearly all actives have a fitted effect of over 55% in size
# Pf growth 96h: Primary qHTS for delayed death inhibitors of the malarial parasite plastid, 96 hour incubation | P. falciparum luciferase reporter growth, 96 h | Potency, µM (highest dose often 28.7 µM), for the others: at the highest dose activity change, negative = inhibition, most hits filed as inhibitors | 320,000 tested, 6.9% active; active = well fitted inhibition curve with a large enough effect; inconclusive = small, poorly fitted or top-dose-only effect, or another doubt; inactive = no such curve, though single readings can be large or run the other way; note: % is set by controls: 0 for no effect and ±100 for the full control effect
#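 Erythrocytes infected with luciferase-expressing P. falciparum were dispensed at 2% hematocrit and 0.05% parasitemia (final), then incubated with compounds 96 hours at 37 C in 5% CO2. Luminescence after detection reagent addition reported growth.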
# The depositor's hits bear a star; ? = inconclusive; nt = no result given; ! = a repeat was not active; [ ] = another dose, or the depositor's remark. The list is not random: actives were taken first. Their share in the collection is about 9.5%. Unless noted, calls come from the whole dose curve. Potency is the fitted concentration of half-maximal effect.
SMILES,Pf growth 48h,NS1 function inh,RE007 growth inh,SARS PLpro yeast,Pf growth 96h
C#CCOc1ccccc1CNC1CCN(Cc2ccccc2)CC1,9.28µM*,3.6%,-17.4%,-3.1%,13.1µM*
c1ccc2c(c1)Nc1cc3ccccc3cc1O2,nt,nt,10.5%,nt,nt
N#CCC(=O)Nc1ccc(C(=O)N2CCN(S(=O)(=O)c3ccc4ccccc4c3)CC2)cc1,14.7µM*,22.9%,-0.6%,0.3%,?
N#CCC(=O)Nc1ccc(C(=O)OCC(=O)N(C2CCCCC2)C2CCCCC2)cc1,11.7µM*,?,0.8%,-2.8%,?
Cc1ccc2c(c1)N(C(=O)CCC(=O)N1CCOCC1)CC(C)O2 (stereo unspecified),-11.2%,0.7%,-7.9%,-3.7%,34.6%
CC(C)=CCN1CCN(Cc2c[nH]c3ccccc23)CC1CCO (stereo unspecified),0.0%,27.5%,0.0%,3.2%,2.94µM*
CC(O)CNc1nc2ccccc2n1-c1ncnc2sc3c(c12)CCC3 (stereo unspecified),nt,-1.5%,4.9%,-6.1%,4.15µM*
CC(C)(C)c1ccc(C(=O)C2CCCN(C(=O)CCn3cncn3)C2)cc1 (stereo unspecified),-6.4%,8.1%,-1.7%,-2.3%,-19.2%
COc1cccc(CN(C)C(=O)C2CCN(S(=O)(=O)c3ccc(C)cc3)CC2)c1OC,13.1µM*,nt,-1.7%,0.6%,11.7µM*
CC(C)CC1NC(=O)N(CC(=O)Nc2ccc(-c3ccccc3)cc2)C1=O (stereo unspecified),-5.2%,nt,5.8%,-0.9%,-1.2%
CCCCc1ccc(Nc2nc(CCC)cc(=O)[nH]2)cc1,10.4µM*,-73.3%,4.2%,-9.4%,nt
Cc1c(N)c(C(C)(C)C)cc(C(C)(C)C)c1[N+](=O)[O-],-3.5%,-5.3%,31.6µM*,9.7%,-15.1%
CC(C)OP(=O)(Nc1cccc2ccccc12)OC(C)C,?,9.5%,2.3%,6.6%,?
COc1ccccc1CN(C(=O)CNC(=O)c1ccco1)C(C(=O)NCC1CCCO1)c1ccc(OC)c(OC)c1 (stereo unspecified),0.0%,13.5%,21.1%,2.6%,?
CCOC(=O)c1ccc(NCCc2ccc(OC)c(OC)c2)c(N)c1,9.28µM*,-19.6%,24.1%,2.4%,?
COc1ccc(C(c2nnnn2C(C)(C)C)N2CCN(c3nc4ccccc4s3)CC2)cc1 (stereo unspecified),?,14.9%,17.5%,-21.8%,1.4%[5.75 µM]
O=C(Nc1c(-c2ccc(Cl)cc2)[nH][nH]c1=O)c1ccccn1,nt,nt,30.5%,nt,nt
COc1ccc(-n2c(C)cc(C(=O)COC(=O)c3ccc(O)cc3O)c2C)cc1,7.38µM*,nt,0.0%,-11.5%,11.7µM*
c1ccc2c(c1)Sc1ccccc1N2CC1CN2CCC1CC2 (stereo unspecified),11.7µM*,-0.3%,-18.0%[18.4 µM],0.0%,13.1µM*
CC(C)(C)OC(=O)C[C@@H]1C/C=C\C[C@H](CC(=O)N[C@@H](CO)Cc2ccccc2)C(=O)N[C@H](C(C)(C)C)COC1=O,nt,nt,3.6%,-15.5%,nt
CCOc1ccc(C(=O)NCC(=O)N2CCC3(CC2)NCCc2[nH]cnc23)cc1,1.3%,-8.3%,-3.4%,0.3%,18.1%
CCCNC(=O)c1ccc(OC)cc1OC,35.9%,-13.0%,-9.7%,1.1%,23.1%
COCc1cccc(-c2csc(C(C)(O)c3cccc(F)c3)n2)c1 (stereo unspecified),nt,nt,19.4%,nt,nt
COc1ccc(-c2nnn(CC(=O)N(CC3CCCO3)C(C(=O)NC(C)(C)C)c3ccco3)n2)cc1OC (stereo unspecified),?,nt,1.2%,2.0%,9.6%
COC(=O)c1[nH]c2cccc(Cl)c2c1NC(=O)CN1CCCCC1C (stereo unspecified),?,-4.9%,4.4%,1.0%,4.15µM*
SMILES,Pf growth 48h,NS1 function inh,RE007 growth inh,SARS PLpro yeast,Pf growth 96h
Cc1ccc(-c2nc3[nH]c(=O)cc(NC(=O)c4cccs4)n3n2)cc1,?,-0.1%,8.4%,1.3%,?
O=C(Nc1ccc(Cl)c(Cl)c1)c1ccncc1,71.9%,-85.1%,?,-19.0%,14.7µM*
CNC(=S)N(C1=NCC(c2ccc([N+](=O)[O-])cc2)S1)c1ccccc1 (stereo unspecified),-32.5%,-2.3%,2.0%,14.7%,13.1µM*
CCOC(=O)N1CCC(N2Cc3cccc(C(=O)Nc4ccc(CC)cc4)c3C2=O)CC1,nt,0.0%,16.1%,0.7%,47.0%
Cc1ccccc1NC(=O)NC(N)=O,14.5%,nt,5.7%,2.8%,-3.7%
Cc1ccccc1NC(=O)N(O)C1(C#N)CCCCC1,nt,nt,5.7%,nt,nt
CSc1ccc(S(=O)(=O)NC(C)c2ccccc2)cc1 (stereo unspecified),8.5%,-2.0%,12.1%,0.8%,8.6%
COC(=O)C(CCSC)NC(=O)c1cc2c(n(-c3ccccc3)c1=O)CC(C)(C)CC2=O (stereo unspecified),-20.4%,-1.0%,0.8%,5.3%,3.7µM*
Cc1ccc(S(=O)(=O)N2CC3C(=O)CC(c4ccccc4)N(S(=O)(=O)c4ccc(C)cc4)C3CC2c2cccc(Cl)c2)cc1 (stereo unspecified),nt,nt,4.3%,nt,nt
C=CCc1cc(/C=N/n2cnnc2)cc(OCC)c1O,?,-8.6%,21.3%,2.5%,8.28µM*
C=CCn1c(C)cc(-c2csc(NC)n2)c1C,?,nt,-3.4%,-1.9%,?
CCN(CC)S(=O)(=O)c1ccc(NC(=O)Nc2cccc(C(F)(F)F)c2)cc1,5.22µM*,-7.6%,7.7%,-5.2%,nt
COc1ccc(-n2cc(CN3CCCC3)c(-c3cccc(F)c3)n2)cc1,?,1.3%,-1.5%,0.4%,248.9%
COc1ccc(Cl)cc1N1C(=O)CC(N2CCN(S(=O)(=O)c3ccccc3F)CC2)C1=O (stereo unspecified),nt,nt,-18.0%,-21.4%,nt
Oc1ccc(/C=N/N(Cc2ccccc2)c2ccccc2)c(O)c1O,?,nt,-13.8%,15.5%,?
O=C(CCc1ccc(S(=O)(=O)N2CCOCC2)cc1)N1CCN(Cc2ccc3c(c2)OCO3)CC1,nt,11.7%,-5.8%,-6.6%,3.29µM*
O=C(NCc1ccco1)C(c1ccco1)N(CCc1ccccc1)C(=O)Cn1nnc2ccccc21 (stereo unspecified),?,-25.9%,12.8%,-4.8%,2.33µM*
CCCCC(CC)CN=C(N)NC(N)=NCCCCCCN=C(N)NC(N)=NCC(CC)CCCC (stereo unspecified),0.233µM*,nt,?,nt,0.0657µM*!
COc1ccc(N(CN2C(=O)c3ccccc3C2=O)C(=O)C(C)C)cc1,-14.7%,-15.8%,-2.8%,4.3%,?
COc1ccc(CC(=O)N(CCC2=CCCCC2)c2c(N)n(Cc3ccccc3)c(=O)[nH]c2=O)cc1,nt,nt,-8.1%,nt,nt
O=c1[nH]c(C2CCN(S(=O)(=O)c3ccc4c(c3)OCCO4)CC2)nc2c1nnn2Cc1c(F)cccc1Cl,-21.6%,21.6%,-6.7%,5.0%,-28.8%
COc1ccc(NC(=S)Nc2cccc(C(C)=O)c2)cc1OC,-0.6%,5.0%,-13.6%,-0.2%,11.7µM*
Cc1ccc2cc3cc(C(=O)NCCCN4CCCC4=O)oc3nc2c1,2.62µM*,-1.9%,-13.8%,1.1%,?

# From PubChem
